Laboratory results published in PubChem BioAssay (NCATS).
Values without a mark were called inactive. Results filed as inconclusive are left out. Entries that show only a call come without a potency. Calls of active or inactive are those of the source. Unless noted, calls come from the whole dose curve.

Assays:
[1] = Validation screen for inhibitors of Lassa infection (AID 463096); note: potency is the fitted concentration of half-maximal effect
[2] = Inducers of the Endoplasmic Reticulum Stress Response (ERSR) in human glioma: Validation (AID 504836; active = well fitted curve in the direction sought with a large enough effect; an effect the other way counts as inactive or inconclusive)
Method in brief: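 Stably transfected U87-MG glioma cells carrying a GRP78-based luciferase sensor; 16 h compound incubation. Luminescence end-point read 10 min after Bright-Glo addition at room temperature.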

[3] = qHTS for Inhibitors of the Functional Ribonucleoprotein Complex (vRNP) of Lassa (LASV) Arenavirus: LASV Primary Screen - GLuc reporter signal (AID 1347082; calls by dose curve; tested in HEK293 reporter line; note: series mostly up to about 57 µM; nearly all actives have a fitted effect of over 60% in size)
[4] = qHTS for Inhibitors of the Functional Ribonucleoprotein Complex (vRNP) of Lassa (LASV) Arenavirus: Viability assay - alamar blue signal for LASV Primary Screen (AID 1347083; calls by dose curve; tested in HEK293 reporter line; note: series mostly up to about 57 µM; nearly all actives have a fitted effect of over 80% in size)
[5] = qHTS for Inhibitors of the Functional Ribonucleoprotein Complex (vRNP) of Lymphocytic Choriomeningitis Arenaviruses (LCMV): Viability assay - alamar blue signal for LCMV Primary Screen (AID 1347085; calls by dose curve; tested in HEK293 reporter line; note: series mostly up to about 57 µM; nearly all actives have a fitted effect of over 80% in size)
[6] = biological target: Nucleoprotein (Lymphocytic choriomeningitis virus (strain Armstrong)) (UniProt P09992); assay: qHTS for Inhibitors of the Functional Ribonucleoprotein Complex (vRNP) of Lymphocytic Choriomeningitis Arenaviruses (LCMV): LCMV Primary Screen - GLuc reporter signal (AID 1347086); note: series mostly up to about 57 µM; nearly all actives have a fitted effect of over 70% in size
[7] = biological target: Alpha-galactosidase (Coffea arabica) (UniProt Q42656); assay: Counterscreen for Glucocerebrosidase Inhibitors: qHTS Assay for Coffee Bean alpha-Galactosidase at pH 4.5 (AID 957; active = well fitted curve in the direction sought with a large enough effect; an effect the other way counts as inactive or inconclusive; note: series mostly up to about 77 µM)
Method in brief: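 Coffee bean alpha-galactosidase 2 nM, substrate 4-MU-alpha-Gal 80 uM, pH 4.5 citrate/Tween-20, 20 min RT. Cpd titration 0.7 nM–77 uM. Stop pH 10, fluorescence 365/440 nm; Hill-equation AC50.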

[8] = biological target: Alpha-galactosidase (Coffea arabica) (UniProt Q42656); assay: Counterscreen for Glucocerebrosidase Inhibitors: qHTS Assay for Coffee Bean alpha-Galactosidase at pH 5.9 (AID 998; active = well fitted curve in the direction sought with a large enough effect; an effect the other way counts as inactive or inconclusive)
Method in brief: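 Green coffee bean enzyme (2 nM) with 4-methylumbelliferyl alpha-D-galactopyranoside (80 uM) in 50 mM citric acid, 0.005% Tween-20, pH 5.9, 20 min at room temperature; compounds 0.7 nM–77 uM. Stopped at pH 10, fluorescence Ex365/Em440; Hill-fit AC50.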

[9] = biological target: Ubiquitin carboxyl-terminal hydrolase 1 (Homo sapiens) (UniProt O94782); assay: Inhibitors of USP1/UAF1: Pilot qHTS (AID 504865; active = well fitted curve in the direction sought with a large enough effect; an effect the other way counts as inactive or inconclusive;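 note: rhodamine fluorescence freed from ubiquitin-rhodamine substrate followed over time; top concentration of the series differs between compounds; nearly all actives have a fitted effect of over 35% in size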)
Method in brief: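 Kinetic fluorescence assay: 1nM USP1/UAF1, 15 min compound preincubation, then 150nM Ub-Rho; 480/540 nm.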

[10] = biological target: Nuclear receptor ROR-gamma (Homo sapiens) (UniProt P51449); assay: qHTS assay for small molecule antagonists of the retinoid-related orphan receptor gamma (ROR-gamma) signaling pathway (AID 651802; active = well fitted curve in the direction sought with a large enough effect; an effect the other way counts as inactive or inconclusive;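 note: CHO cells with doxycycline-induced ROR-gamma expression; luciferase reporter luminescence driven by ROR response element; series mostly up to about 92 µM; nearly all actives have a fitted effect of over 60% in size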)
Method in brief: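 CHO, TET-inducible ROR + RORE-LUC reporter, 1536-well qHTS. Compound pinned, doxycycline added, 16hr 37C/5% CO2. ONE-Glo, 30 min RT, luminescence; signal drop scored as antagonism.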

[11] = biological target: Arylsulfatase A (Homo sapiens) (UniProt P15289); assay: qHTS screen for enhancers of Arylsulfatase A (ASA1): LOPAC Validation Assay (AID 720538; active = well fitted curve in the direction sought with a large enough effect; an effect the other way counts as inactive or inconclusive)
Method in brief: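 First, ASA-I179S fibroblasts from an MLD patient adhered for 6 hrs. Next, compounds were added for 48h. Then pNCS substrate (0.5mM final) with lysis buffer reacted 14h at room temperature before NaOH stop and fluorescence measurement.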

[12] = biological target: Voltage-gated inwardly rectifying potassium channel KCNH2 (Homo sapiens) (UniProt Q12809); assay: qHTS Assay for Small Molecule Inhibitors of the Human hERG Channel Activity (AID 588834; active = well fitted curve in the direction sought with a large enough effect; an effect the other way counts as inactive or inconclusive;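 note: potency is the fitted concentration of half-maximal effect; lower thallium flux fluorescence means stronger hERG block; nearly all actives have a fitted effect of over 50% in size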)
Method in brief: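 Measured: FluxOR fluorescence after thallium stimulation in U2OS cells transduced with hERG by baculovirus. Compounds pre-incubated around 10 min; medium Opti-MEM with 2% FCS. AC50 from Hill equation.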

[13] = biological target: Cytochrome P450 3A4 (Homo sapiens) (UniProt P08684); assay: qHTS Assay for Inhibitors and Substrates of Cytochrome P450 3A4 (AID 884; active = well fitted curve in the direction sought with a large enough effect; an effect the other way counts as inactive or inconclusive; note: series mostly up to about 57 µM; nearly all actives have a fitted effect of over 50% in size)
Method in brief: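 20 nM human CYP3A4 with 25 uM Luciferin-PPXE (at KM) in 200 mM KPO4, preincubated 10 min with compound; NADPH regeneration started a 60 min RT reaction. Luciferin detected by luminescence, normalized to 57 uM ketoconazole as full inhibition.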

Sequence of Nucleoprotein (Lymphocytic choriomeningitis virus (strain Armstrong)) (P09992 whole entry, looked up): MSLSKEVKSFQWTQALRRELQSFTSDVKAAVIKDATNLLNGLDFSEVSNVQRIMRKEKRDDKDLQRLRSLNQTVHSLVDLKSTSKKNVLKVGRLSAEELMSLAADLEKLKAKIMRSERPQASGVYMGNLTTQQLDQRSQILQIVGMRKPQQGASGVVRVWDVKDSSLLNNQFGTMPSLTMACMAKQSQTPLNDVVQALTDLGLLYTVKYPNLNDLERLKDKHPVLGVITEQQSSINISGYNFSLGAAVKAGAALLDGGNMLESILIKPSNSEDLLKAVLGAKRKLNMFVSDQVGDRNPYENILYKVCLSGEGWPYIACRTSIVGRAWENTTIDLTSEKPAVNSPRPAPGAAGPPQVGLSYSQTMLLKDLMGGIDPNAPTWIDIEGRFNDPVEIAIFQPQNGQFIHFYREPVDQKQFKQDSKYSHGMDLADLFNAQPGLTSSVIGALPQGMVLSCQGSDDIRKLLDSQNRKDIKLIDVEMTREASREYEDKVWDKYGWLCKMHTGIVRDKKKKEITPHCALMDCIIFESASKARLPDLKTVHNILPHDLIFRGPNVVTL
Sequence of Alpha-galactosidase (Coffea arabica) (Q42656 whole entry, looked up): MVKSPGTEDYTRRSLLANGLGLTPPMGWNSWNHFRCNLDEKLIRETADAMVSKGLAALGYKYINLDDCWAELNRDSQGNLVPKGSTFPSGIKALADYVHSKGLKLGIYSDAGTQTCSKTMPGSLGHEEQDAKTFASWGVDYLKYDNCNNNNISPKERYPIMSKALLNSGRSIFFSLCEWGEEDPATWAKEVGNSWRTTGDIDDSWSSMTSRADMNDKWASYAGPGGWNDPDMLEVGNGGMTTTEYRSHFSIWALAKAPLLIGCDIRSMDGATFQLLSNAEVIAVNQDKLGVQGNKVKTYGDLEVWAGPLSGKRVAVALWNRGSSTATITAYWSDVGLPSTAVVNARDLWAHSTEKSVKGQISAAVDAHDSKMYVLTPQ
Sequence of Nuclear receptor ROR-gamma (Homo sapiens) (P51449 whole entry, looked up): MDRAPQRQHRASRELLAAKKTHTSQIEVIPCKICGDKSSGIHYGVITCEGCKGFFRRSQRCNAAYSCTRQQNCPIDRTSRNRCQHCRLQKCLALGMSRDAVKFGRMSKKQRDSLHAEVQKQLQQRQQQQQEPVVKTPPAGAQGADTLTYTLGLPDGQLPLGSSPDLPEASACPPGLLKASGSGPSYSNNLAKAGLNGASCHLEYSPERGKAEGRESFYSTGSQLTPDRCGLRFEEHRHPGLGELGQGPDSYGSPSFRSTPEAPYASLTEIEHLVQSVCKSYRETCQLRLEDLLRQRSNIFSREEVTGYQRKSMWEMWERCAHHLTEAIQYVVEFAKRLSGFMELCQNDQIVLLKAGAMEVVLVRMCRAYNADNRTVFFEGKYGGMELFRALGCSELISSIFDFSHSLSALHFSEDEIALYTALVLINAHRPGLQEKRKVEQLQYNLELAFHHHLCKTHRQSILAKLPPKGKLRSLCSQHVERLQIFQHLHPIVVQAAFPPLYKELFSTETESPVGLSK
Sequence of Ubiquitin carboxyl-terminal hydrolase 1 (Homo sapiens) (O94782 whole entry, looked up): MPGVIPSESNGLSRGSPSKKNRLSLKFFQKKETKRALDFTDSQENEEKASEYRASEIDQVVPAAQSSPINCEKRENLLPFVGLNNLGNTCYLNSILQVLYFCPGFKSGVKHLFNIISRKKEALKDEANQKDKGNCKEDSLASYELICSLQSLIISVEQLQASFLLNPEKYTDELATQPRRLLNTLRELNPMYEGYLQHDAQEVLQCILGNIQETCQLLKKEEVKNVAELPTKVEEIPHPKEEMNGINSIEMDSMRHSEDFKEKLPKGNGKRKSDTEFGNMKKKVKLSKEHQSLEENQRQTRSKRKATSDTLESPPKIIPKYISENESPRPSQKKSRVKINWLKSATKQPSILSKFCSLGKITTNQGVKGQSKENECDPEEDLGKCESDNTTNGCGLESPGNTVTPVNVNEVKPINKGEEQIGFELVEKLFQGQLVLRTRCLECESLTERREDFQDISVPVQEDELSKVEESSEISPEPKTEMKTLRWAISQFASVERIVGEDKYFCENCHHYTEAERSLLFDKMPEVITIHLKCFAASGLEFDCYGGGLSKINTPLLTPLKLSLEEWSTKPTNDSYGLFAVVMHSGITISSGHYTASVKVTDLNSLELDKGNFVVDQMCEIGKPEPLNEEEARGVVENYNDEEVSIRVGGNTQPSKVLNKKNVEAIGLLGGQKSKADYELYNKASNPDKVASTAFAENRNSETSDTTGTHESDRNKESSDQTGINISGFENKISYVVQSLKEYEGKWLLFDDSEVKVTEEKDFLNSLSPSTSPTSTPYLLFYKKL
Sequence of Cytochrome P450 3A4 (Homo sapiens) (P08684 whole entry, looked up): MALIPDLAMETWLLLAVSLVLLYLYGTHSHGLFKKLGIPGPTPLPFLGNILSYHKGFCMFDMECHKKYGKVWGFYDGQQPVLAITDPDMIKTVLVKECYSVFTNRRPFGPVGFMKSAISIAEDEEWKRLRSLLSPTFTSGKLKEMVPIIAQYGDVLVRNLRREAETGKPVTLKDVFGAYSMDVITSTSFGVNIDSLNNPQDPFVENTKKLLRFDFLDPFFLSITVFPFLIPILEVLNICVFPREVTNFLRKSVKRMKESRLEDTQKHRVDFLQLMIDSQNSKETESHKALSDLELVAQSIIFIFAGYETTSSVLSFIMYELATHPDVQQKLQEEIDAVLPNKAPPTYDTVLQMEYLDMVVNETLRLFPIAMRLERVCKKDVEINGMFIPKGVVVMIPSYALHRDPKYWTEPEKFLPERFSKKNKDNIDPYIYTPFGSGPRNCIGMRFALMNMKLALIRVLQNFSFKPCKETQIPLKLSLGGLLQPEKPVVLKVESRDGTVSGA
Sequence of Voltage-gated inwardly rectifying potassium channel KCNH2 (Homo sapiens) (Q12809 whole entry, looked up): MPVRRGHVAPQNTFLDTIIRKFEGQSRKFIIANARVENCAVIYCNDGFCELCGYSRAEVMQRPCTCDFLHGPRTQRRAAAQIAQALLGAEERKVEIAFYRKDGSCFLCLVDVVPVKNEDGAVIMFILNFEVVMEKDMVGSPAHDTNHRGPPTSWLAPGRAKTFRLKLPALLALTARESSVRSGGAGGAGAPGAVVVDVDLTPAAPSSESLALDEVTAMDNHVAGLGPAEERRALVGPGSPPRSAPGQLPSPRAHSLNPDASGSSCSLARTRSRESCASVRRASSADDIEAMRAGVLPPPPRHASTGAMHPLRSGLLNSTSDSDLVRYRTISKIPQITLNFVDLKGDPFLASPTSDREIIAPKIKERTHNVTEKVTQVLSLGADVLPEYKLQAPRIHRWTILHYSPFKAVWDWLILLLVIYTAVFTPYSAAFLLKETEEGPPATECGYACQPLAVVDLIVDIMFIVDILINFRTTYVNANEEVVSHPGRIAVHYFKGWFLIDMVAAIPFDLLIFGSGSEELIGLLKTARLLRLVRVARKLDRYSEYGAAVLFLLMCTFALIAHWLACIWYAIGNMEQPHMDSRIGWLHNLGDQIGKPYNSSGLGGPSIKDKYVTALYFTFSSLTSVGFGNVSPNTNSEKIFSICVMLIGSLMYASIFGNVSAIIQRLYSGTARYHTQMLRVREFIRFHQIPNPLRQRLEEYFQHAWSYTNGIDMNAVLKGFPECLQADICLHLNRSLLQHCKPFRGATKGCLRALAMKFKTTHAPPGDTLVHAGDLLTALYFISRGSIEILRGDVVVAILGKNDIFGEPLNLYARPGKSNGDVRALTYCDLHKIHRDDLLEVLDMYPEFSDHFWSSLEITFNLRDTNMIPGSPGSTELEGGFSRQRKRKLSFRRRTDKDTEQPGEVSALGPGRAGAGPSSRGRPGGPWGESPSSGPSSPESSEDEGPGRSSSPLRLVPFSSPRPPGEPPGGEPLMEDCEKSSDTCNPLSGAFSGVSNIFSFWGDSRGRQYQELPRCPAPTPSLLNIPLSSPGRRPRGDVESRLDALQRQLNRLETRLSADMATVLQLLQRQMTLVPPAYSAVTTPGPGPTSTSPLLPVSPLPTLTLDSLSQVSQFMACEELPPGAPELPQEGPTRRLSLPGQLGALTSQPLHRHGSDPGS
Sequence of Arylsulfatase A (Homo sapiens) (P15289 whole entry, looked up): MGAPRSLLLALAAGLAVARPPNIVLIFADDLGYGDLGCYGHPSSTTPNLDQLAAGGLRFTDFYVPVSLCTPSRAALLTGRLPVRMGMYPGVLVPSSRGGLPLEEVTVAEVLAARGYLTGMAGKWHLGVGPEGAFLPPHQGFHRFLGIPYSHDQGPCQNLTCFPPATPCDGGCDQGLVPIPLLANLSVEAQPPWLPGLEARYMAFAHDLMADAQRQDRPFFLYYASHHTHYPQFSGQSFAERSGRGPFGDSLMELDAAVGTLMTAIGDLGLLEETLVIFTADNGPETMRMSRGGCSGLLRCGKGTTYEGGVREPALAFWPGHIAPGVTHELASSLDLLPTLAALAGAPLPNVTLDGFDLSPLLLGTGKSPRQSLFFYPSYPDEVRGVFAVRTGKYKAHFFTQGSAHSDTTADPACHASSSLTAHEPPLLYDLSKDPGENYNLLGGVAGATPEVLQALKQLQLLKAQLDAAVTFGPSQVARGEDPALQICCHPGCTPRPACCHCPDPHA

Row | SMILES | Potency [1] | outcome [2] | Potency [3] | Potency [4] | Potency [5] | Potency [6] | outcome [7] | outcome [8] | Potency [9] | Potency [10] | Potency [11] | Potency [12] | Potency [13]
1 | CCCCCC[C@@H]([C@@H](C)O)n1cnc2c(N)ncnc21 | inactive | inactive | inactive | inactive | inactive | inactive |  |  |  |  |  |  | 
2 | Oc1ccc(C2CNCc3sccc32)cc1O (stereo unspecified) | inactive | inactive | inactive | inactive | inactive | inactive |  |  |  |  |  |  | 
3 | Cn1cc(C(F)(F)F)nc1-c1ccc(OCC(O)CNCCOc2ccc(O)c(C(N)=O)c2)cc1 (stereo unspecified) | inactive | inactive | inactive | inactive | inactive | inactive |  |  |  |  |  |  | 
4 | CC1CCN=C(N)S1 (stereo unspecified) | inactive | inactive | inactive | inactive | inactive | inactive |  |  |  |  |  |  | 
5 | COC(=O)C1=C(C)NC(C)=C([N+](=O)[O-])C1c1ccccc1C(F)(F)F (stereo unspecified) | inactive | inactive | inactive | inactive | inactive | inactive |  |  |  |  |  |  | 
6 | CNc1ncnc2c1ncn2[C@H]1C[C@H](OP(=O)(O)O)[C@@H](COP(=O)(O)O)O1 | inactive | inactive | inactive | inactive | inactive | inactive |  |  |  |  |  |  | 
7 | O=C(O)/C=C/C(O)c1ccc(Cl)cc1 (stereo unspecified) | inactive | inactive | inactive | inactive | inactive | inactive |  |  |  |  |  |  | 
8 | NC(=O)CC[C@H](N)C(=O)O | inactive | inactive | inactive | inactive | inactive | inactive |  |  |  |  |  |  | 
9 | CC1(C)CCC(NC(=O)[C@@H](N)CCC(=O)O)CC1 | inactive | inactive | inactive | inactive | inactive | inactive |  |  |  |  |  |  | 
10 | Oc1cc(O)c2c(c1)O[C@H](c1ccc(O)c(O)c1)[C@@H](O)C2 | inactive | inactive | inactive | inactive | inactive | inactive |  |  |  |  |  |  | 
11 | O=C(O)/C=C/c1cnc[nH]1 | inactive | inactive | inactive | inactive | inactive | inactive |  |  |  |  |  |  | 
12 | O=C(/C=C/c1ccc(O)cc1)c1ccc(O)cc1O | inactive | inactive | inactive | inactive | inactive | inactive |  |  |  |  |  |  | 
13 | O=C(O)c1cc2cc(F)ccc2[nH]1 | inactive | inactive | inactive | inactive | inactive | inactive | inactive | inactive |  |  |  |  | 
14 | CCCc1c(-c2ccc(O)cc2)nn(-c2ccc(O)cc2)c1-c1ccc(O)cc1 | 2 µM (active) | inactive | inactive | inactive | inactive | inactive | inactive | inactive |  |  |  |  | 
15 | Oc1ccc(Cn2cc[nH]c2=S)cc1 | inactive | inactive | inactive | inactive | inactive | inactive | inactive | inactive |  |  |  |  | 
16 | NC(CCCP(=O)(O)O)C(=O)O (stereo unspecified) | inactive | inactive | inactive | inactive | inactive | inactive |  |  | inactive |  |  |  | 
17 | c1ccc2nc(C3=NCCN3)ccc2c1 | inactive | inactive | inactive | inactive | inactive | inactive | inactive | inactive |  |  |  |  | 
18 | COC(=O)[C@H](NC(=O)c1cc(-c2ccccc2)nc2ccccc12)c1ccccc1 | inactive | inactive | inactive | inactive | inactive | inactive | inactive | inactive |  |  |  |  | 
19 | O=c1[nH]ccc2c(O)cccc12 | inactive | inactive | inactive | inactive | inactive | inactive | inactive | inactive |  |  |  |  | 
20 | Cc1nc(N=Nc2cc(S(=O)(=O)O)c3cc([N+](=O)[O-])cc(S(=O)(=O)O)c3c2)c(COP(=O)(O)O)c(C=O)c1O | inactive | inactive | inactive | inactive | inactive | inactive | inactive | inactive |  |  |  |  | 
21 | CN1CCC[C@H]1c1cccnc1 | inactive | inactive | inactive | inactive | inactive | inactive |  |  |  | inactive | inactive |  | 
22 | COc1cc2c(CCNC(C)=O)c[nH]c2cc1O | inactive | inactive | inactive | inactive | inactive | inactive | inactive | inactive |  |  |  |  | 
23 | OC(CN1CCN(c2cccc(Cl)c2)CC1)C(c1ccccc1)c1ccccc1 (stereo unspecified) | inactive | inactive | inactive | inactive | inactive | inactive |  |  |  |  |  |  | 
24 | C[C@@H](NCCc1ccc(O)cc1)[C@@H](O)c1ccc(O)cc1 | inactive | inactive | inactive | inactive | inactive | inactive |  |  |  |  |  | 7.94 µM (active) | 
25 | N#Cc1cc2nc(O)c(O)nc2cc1[N+](=O)[O-] | inactive | inactive | inactive | inactive | inactive | inactive | inactive | inactive |  |  |  |  | 
26 | CCN(CC)CCOC(=O)c1cc(Cl)c(N)cc1OC | inactive | inactive | inactive | inactive | inactive | inactive | inactive | inactive |  |  |  |  | 
27 | CCCCCCCCCCCCCCC[C@H](O)[C@H](N)CO | inactive | inactive | inactive | inactive | inactive | inactive | inactive | inactive |  |  |  |  | 
28 | OC[C@H]1O[C@@H](n2cnc3cncnc32)[C@H](O)[C@@H]1O | inactive | inactive | inactive | inactive | inactive | inactive |  |  |  |  |  |  | inactive
29 | CC(N)(C(=O)O)c1ccc(C(=O)O)cc1 (stereo unspecified) | inactive | inactive | inactive | inactive | inactive | inactive |  |  |  |  |  |  | 
